From PubChem
Most compounds without a hit are left out; they make up all but 0.51% or so of the library.
E coli growth-1: E. coli growth inhibition | Escherichia coli growth, OD600, 23 h; active compounds read low | OD600 absorbance (test concentration not listed) | 330,000 tested, 0.21% active;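 active = OD600 absorbance below the run mean of sample wells minus 3.6 SD, in any replicate, cut at about 0.56 in these data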
Tat export inh: inhibitors of E. coli Tat protein transport | E. coli MC4100 TorA-mCherry Tat export, fluorescence | inhibition, % at 10 µM | 340,000 tested, 0.036% active | AID 488895;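 active = mean replicate inhibition at least 50% and at least half of replicates individually reaching 50%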;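 note: exported cargo escapes ClpAP degradation while cytoplasmic cargo is degraded and loses fluorescence; 0% = median of neutral control wells and 100% = median of NaSCN control wells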
AddAB inh: less growth of phage-infected E. coli with AddAB; E. coli expressing H. pylori AddAB, absorbance growth; inhibition, % at 11.9 µM; 330,000 tested, 0.29% active; in the data active = inhibition above about 12%;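 note: 0% = vehicle wells of infected cells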
E coli growth-2: bacterial growth inhibition, counter-screen for AddAB inhibitors | AID 449728 | inhibition, % at 11.9 µM | E. coli V3065 growth, OD600 absorbance, 18 h | 330,000 tested, 0.27% active;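 active = inhibition above the campaign's mean inhibition across all tested compounds plus 3 SD, cut at about 9.9% in these data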;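 note: uninfected addAB+ strain grown without phage in ampicillin broth; 0% = DMSO wells and 100% = ciprofloxacin 0.95 µg/ml wells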
phage Ecoli inh: E. coli growth loss with phage present; 360,000 tested, 0.26% active; AID 651602; growth absorbance; inhibition, % at 11.9 µM; in the data active = inhibition above about 11%
AddAB confirm: growth loss of T4-infected E. coli expressing H. pylori AddAB, confirmed; shares compounds with AddAB inh; E. coli V3065 expressing H. pylori AddAB, T4 phage, OD; T4 phage with gene 2 nonsense mutations; inhibition, % at 11.9 µM; 880 tested, 64% active; AID 488942;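 active = mean inhibition above a set limit taken from the earlier primary screen, cut at about 13% in these data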;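 note: higher means less bacterial growth since AddAB block lets phage replicate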
RecBCD counter: reduces growth of phage-infected RecBCD+ E. coli, AddAB inhibitor counter-screen; 880 tested, 73% active; inhibition, % at 11.9 µM; E. coli V66 + mutant T4 phage, OD growth; shares compounds with AddAB inh;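 active = mean inhibition above the mean of solvent-only control wells plus 3 SD, cut at about 4% in these data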;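 note: optical density read after an 18 h incubation at 37 °C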
Bact viability: counter-screen for AddAB inhibitors: inhibitors of bacterial viability; shares compounds with AddAB inh; absorbance (AddAB counterscreen); inhibition, % at 11.9 µM; 880 tested, 35% active; AID 488956; in the data active = inhibition above about 25%
RecBCD conf: growth loss of phage-infected V66 E. coli, RecBCD confirmation screen; E. coli V66 + T4 2- phage, growth OD; shares compounds with phage Ecoli inh; AID 651982; 890 tested, 45% active; inhibition, % at 11.9 µM;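 active = mean inhibition over triplicates exceeding the hit threshold derived in the original primary screen, cut at about 11% in these data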
Ecoli viability: bacterial viability inhibition counter-screen for RecBCD; shares compounds with phage Ecoli inh; E. coli viability, absorbance (OD) growth; inhibition, % at 11.9 µM; 890 tested, 29% active; AID 651983; in the data active = inhibition above about 20%;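 note: E. coli strain V66 grown with compound alone and no phage infection; 0% = bacteria with DMSO vehicle only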
AddAB counter: growth loss of phage-infected AddAB E. coli, RecBCD counter-screen; shares compounds with phage Ecoli inh; E. coli expressing H. pylori AddAB + T4 phage, OD growth; gene 2 mutant T4, recBCD-deleted host; inhibition, % at 11.9 µM; 890 tested, 45% active; AID 651984;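 active = mean inhibition above the solvent-only control wells' mean plus 3 SD, cut at about 22% in these data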;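 note: higher means less bacterial growth from phage killing when AddAB is blocked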
The depositor's hits bear a star; / = no result shown.

SMILES	E coli growth-1	Tat export inh	AddAB inh	E coli growth-2	phage Ecoli inh	AddAB confirm	RecBCD counter	Bact viability	RecBCD conf	Ecoli viability	AddAB counter
COc1ccc(-c2nc3ccccn3c2C=O)cc1	0.63	11	3	1	2	/	/	/	/	/	/
C#CCNC(=O)C1=CC(c2ccc(C#C)cc2)CC(OCCCCO)O1 (centres undefined)	0.69	/	/	/	/	/	/	/	/	/	/
CCSc1nsc(NC(=O)Nc2ccccc2F)n1	0.59	-2	-2	4	6	/	/	/	/	/	/
CCCCOC(=O)c1ccc(NC(=S)N2CCN(c3ncc4c(=O)c(C(=O)O)cn(CC)c4n3)CC2)cc1	0.65	2	3	4	3	/	/	/	/	/	/
O=C(O)c1cn(-c2ccc(F)cc2)c2cc(Cl)c(F)cc2c1=O	0.066*	-5	53*	55*	14*	102*	99*	101*	98*	100*	99*
Cc1ccc(C(C)C)c(OCc2ccc(C(=O)N/N=C/c3ccc(O)cc3O)cc2)c1	/	-7	13*	15*	27*	15*	18*	20	14*	17	24*
CCCCOc1ccc(C(=O)NNC(=S)NC(=O)CC)cc1	0.56	1	-7	-5	/	/	/	/	/	/	/
CS(=O)(=O)c1ccc([C@@H](O)[C@@H](CF)NC(=O)C(Cl)Cl)cc1	/	147*	84*	85*	85*	87*	90*	87*	92*	94*	84*
CCN(CC)C(=O)c1[nH]cnc1C(=O)NC(C)c1ccccc1 (centres undefined)	0.71	/	/	/	/	/	/	/	/	/	/
CC1CCC2C(=O)N3C(CCC(C)C3c3ccc(Br)cc3)C(=O)N2C1c1ccc(Br)cc1 (centres undefined)	0.72	/	/	/	/	/	/	/	/	/	/
Oc1c(C(Nc2ccccn2)c2ccccn2)ccc2cccnc12 (centres undefined)	0.66	3	17*	14*	16*	7	9.8*	2	5	9	7
O=Cc1ccc2ccc3cccnc3c2n1	0.68	-13	5	5	2	/	/	/	/	/	/
Cc1nnc(SCC(=O)NN=Cc2ccc(-c3ccc(C)c(Cl)c3)o2)s1	0.72	/	/	/	/	/	/	/	/	/	/
Cn1c(O)c(/C=N/NC(=O)c2cc3ccccc3cc2O)c2ccccc21	/	4	23*	25*	22*	25*	25*	22	19*	23*	30*
O=C(NNC(=O)c1ccc([N+](=O)[O-])o1)c1ccccc1	0.35*	-2	68*	86*	26*	103*	23*	70*	18*	21*	102*
O=C1c2ccccc2C(=O)c2c(O)c(O)cc(O)c21	0.66	-3	11	15*	12*	/	/	/	6	9	8
CCCC(=O)NC(c1ccc(C(C)C)cc1)c1ccc2cccnc2c1O (centres undefined)	/	-1	26*	27*	21*	21*	19*	20	14*	17	21
N#Cc1ccc(NC(=O)Nc2ccc(Cl)cc2)cc1	0.49*	6	16*	15*	13*	16*	18*	16	14*	17	20
CC12CCC(C(=O)N(CSC(=S)NN=Cc3ccccc3O)C1=O)C2(C)C (centres undefined)	0.7	/	/	/	/	/	/	/	/	/	/
CCn1cc(C(=O)NN)c(=O)c2cc(F)c(N3CCOCC3)cc21	0.67	8	-2	2	2	/	/	/	/	/	/
CC(C)C(=O)NC(c1ccc(Cl)cc1Cl)c1ccc2cccnc2c1O (centres undefined)	0.65	3	20*	29*	19*	20*	20*	19	11*	13	22*
Cc1ccnc(NC(=O)c2ccc([N+](=O)[O-])o2)c1	0.56	-10	27*	33*	13*	99*	9.8*	30*	8	10	75*
CC(C)N1CCc2c(sc(NC(=O)c3ccc([N+](=O)[O-])o3)c2C(N)=O)C1	/	31	100*	100*	34*	102*	48*	103*	38*	62*	103*
CCc1nnc(NS(=O)(=O)c2ccc(N=Cc3c(C)[nH]n(-c4ccc(C)c(C)c4)c3=O)cc2)s1	/	-2	16*	12*	11*	9	4.5*	11	7	4	23*
CC(C)[C@H](CN1CCC[C@H]1CN1C(N)=NC[C@@H]1Cc1ccccc1)N1C[C@@H](Cc2ccccc2)N(CCc2ccc(Cl)c(Cl)c2)C1=N	/	8	6	6	/	/	/	/	/	/	/
SMILES	E coli growth-1	Tat export inh	AddAB inh	E coli growth-2	phage Ecoli inh	AddAB confirm	RecBCD counter	Bact viability	RecBCD conf	Ecoli viability	AddAB counter
Cc1ccc(S(=O)(=O)Nc2cccnc2Oc2ccc(Cl)cc2)cc1	0.68	2	3	2	-1	/	/	/	/	/	/
Cc1ccc(/C=C/C(=O)c2ccccc(=O)c2O)c(C)c1	0.67	1	7	2	13*	/	/	/	4	6	1
CN(C)c1ccc(N2C(CC(=O)O)c3cc(C(F)(F)F)ccc3S2(=O)=O)cc1 (centres undefined)	0.7	/	/	/	/	/	/	/	/	/	/
COc1c(N2CCN(C(=S)NCc3ccccc3)C(C)C2)c(F)cc2c(=O)c(C(=O)O)cn(C3CC3)c12 (centres undefined)	0.079*	33	102*	104*	97*	101*	99*	101*	103*	104*	105*
O=c1[nH]c(=O)n([C@H]2C[C@H](O)[C@@H](CO)O2)cc1C(F)(F)F	/	16	13*	9	11*	40*	9.6*	13	17*	13	26*
COc1nsnc1NS(=O)(=O)c1ccc(NC(=S)NC(=O)c2cccnc2)cc1	0.062*	30	59*	54*	47*	70*	31*	42*	27*	23*	45*
COc1ccc(NC(=O)CC2C(=O)N(c3cccc(C)c3)C(=O)N2C2CCCCC2)cc1 (centres undefined)	0.74	-4	0	0	2	/	/	/	/	/	/
CCN1CCN(C(=O)N(c2ccccc2)c2ccccc2)CC1	0.69	1	-4	-2	2	/	/	/	/	/	/
